Reference: PubChem BioAssay (NCATS)
Values joined by “and” are separate entries in the source; they are usually repeats but may differ in a detail not shown here. Equal values may be shown once. Active and inactive are the calls of the source. Unless noted, calls come from the whole dose curve.

Experiments:
[1] = target: Glucocorticoid receptor (Homo sapiens) (UniProt P04150); assay: qHTS assay for small molecule antagonists of glucocorticoid receptor signaling (AID 588533; active = well fitted inhibition curve with a large enough effect in the signal ratio, with a control signal flat, not every such curve was filed as active; inconclusive = small, poorly fitted or top-dose-only effect, or effect the other way, or a change in a side signal; the % refers to the signal ratio; note: % is set by controls: 0 for no effect and ±100 for the full control effect); conditions: HeLa MMTV-bla, GRE beta-lactamase ratio, antagonist mode, 18 h; series mostly up to 76.8 µM
Method in brief: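 Antagonist-mode qHTS: compound titrations added to GRE-bla HeLa cells, then dexamethasone 2 nM final; 18 h, 37 C. CCF4 FRET fluorescence normalized to dexamethasone and DMSO; IC50 from Hill fit.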

[2] = target: Vitamin D3 receptor (Homo sapiens) (UniProt P11473); assay: qHTS assay for small molecule antagonists of vitamin D receptor signaling (AID 588541); conditions: HEK293T VDR-UAS-bla, beta-lactamase ratio, antagonist mode; series mostly up to 76.7 µM;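 note: receptor activated by calcitriol during compound treatment; % is set by controls: 0 for no effect and ±100 for the full control effect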
Method in brief: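 VDR-UAS-bla HEK293T cells in 2% charcoal-stripped FBS were stimulated with 1-alpha,25-dihydroxyvitamin D3 (3 nM final) plus compound for 16 h at 37 C. The beta-lactamase CCF4 readout was normalized to 50 nM agonist and DMSO, and Hill fits gave IC50.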

[3] = target: Vitamin D3 receptor (Homo sapiens) (UniProt P11473); assay: qHTS assay for small molecule agonists of vitamin D receptor signaling (AID 588543); conditions: HEK293T VDR-UAS-bla, beta-lactamase ratio, 16 h; series mostly up to 76.8 µM;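 note: 0% = DMSO basal and 100% = reference agonist control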
Method in brief: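 Reporter cells (HEK293T, VDR-UAS-bla) were seeded in medium with 2% charcoal-stripped serum and incubated 5 h, then compounds in concentration series were added for 16 h at 37 °C. Stimulation was scaled between DMSO basal and 50 nM 1α,25-dihydroxyvitamin D3.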

[4] = qHTS assay for small molecule agonists of retinoid X receptor alpha signaling (AID 588544); conditions: HEK293T RXRa-UAS-bla, beta-lactamase reporter, 18 h; 530 nm emission;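 for activation: 0% = DMSO basal wells and 100% = reference agonist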
[5] = target: Retinoic acid receptor RXR-alpha (Homo sapiens) (UniProt P19793); assay: as above; conditions: HEK293T RXRa-UAS-bla, beta-lactamase reporter, 18 h; series mostly up to 76.7 µM
[6] = target: Thyroid hormone receptor beta (Homo sapiens) (UniProt P10828); assay: qHTS assay for small molecule agonists of thyroid hormone receptor beta signaling (AID 588545); conditions: TR-UAS-bla GripTite HEK 293, beta-lactamase ratio, agonist mode, 18 h, percent of T3 response, DMSO as zero; series mostly up to 76.7 µM;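 note: 0% = DMSO only and 100% = 10 nM T3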
Method in brief: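 Beta-lactamase reporter activity under TR response element control is measured in HEK 293 cells after 18 hrs compound exposure. Signal is ratiometric CCF4 fluorescence, 460/530 nm.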

[7] = target: Ubiquitin carboxyl-terminal hydrolase 1 (Homo sapiens) (UniProt O94782); assay: Inhibitors of USP1/UAF1: Pilot qHTS (AID 504865; active = well fitted inhibition curve with a large enough effect; inconclusive = small, poorly fitted or top-dose-only effect;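 note: rhodamine fluorescence freed from ubiquitin-rhodamine substrate followed over time; top concentration of the series differs between compounds; % is set by controls: 0 for no effect and ±100 for the full control effect; nearly all actives have a fitted effect of over 35% in size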); conditions: purified USP1/UAF1, Ub-rhodamine cleavage fluorescence; series mostly up to 114 µM
Method in brief: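 In 50mM HEPES pH 7.8 containing 0.5mM EDTA, 1mM TCEP, 0.1 mg/ml BSA and 0.01% Tween-20, 1nM USP1/UAF1 is exposed to compound for 15 min, then Ub-Rho (150nM final) is added and fluorescence is read over time.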

[8] = target: DNA dC->dU-editing enzyme APOBEC-3G (Homo sapiens) (UniProt Q9HC16); assay: qHTS for inhibitors of Vif-A3G interactions: Validation (AID 588379; active = well fitted inhibition curve with a large enough effect; inconclusive = small, poorly fitted or top-dose-only effect; note: 0% is about no effect); conditions: Vif-A3G protein interaction assay; series mostly up to 46.1 µM
Method in brief: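 Yellow fluorescence (Ex 488, Em 500-530) of Vif-coexpressing HeLa A3G-eYFP cells, scanned by Acumen cytometer, reports blocked A3G degradation. Cells plated at 700/well overnight at 37 deg C before compound addition, then a further overnight compound incubation at 37 deg C.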

[9] = target: Estrogen receptor (Homo sapiens) (UniProt P03372); assay: qHTS assay for small molecule antagonists of estrogen receptor alpha signaling (AID 588513; active = well fitted curve in the direction sought with a large enough effect in the signal ratio, with a control signal flat, not every such curve was filed as active; inconclusive = small, poorly fitted or top-dose-only effect, or effect the other way, or a change in a side signal; inactive = no such curve, though single readings can be large or run the other way; the % refers to the signal ratio; note: potency is the fitted concentration of half-maximal effect); conditions: ER-alpha-UAS-bla HEK293, beta-lactamase ratio, antagonist mode; series mostly up to 76.9 µM
Method in brief: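 Fluorescence from CCF4 substrate after 2 h at room temperature gave reporter activity; cells had been exposed to compound and 0.5nM 17-beta-estradiol for 18 h at 37 C. Hill-equation fitting yielded IC50 and maximal response.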

[10] = target: Estrogen receptor (Homo sapiens) (UniProt P03372); assay: qHTS assay for small molecule agonists of estrogen receptor alpha signaling (AID 588514); conditions: ER-alpha-UAS-bla HEK293, beta-lactamase ratio, 18 h; series mostly up to 76.8 µM; note: nearly all actives have a fitted effect of over 70% in size; note: potency is the fitted concentration of half-maximal effect;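 for activation: 0% = vehicle only and 100% = reference agonist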
Method in brief: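 Fluorescence from CCF4 cleavage reports ER-alpha-driven beta-lactamase expression in HEK 293 cells treated 18 hrs at 37 C. Data normalized to 17-beta-estradiol (20 nM) and DMSO, fitted to Hill equation.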

[11] = target: Glucocorticoid receptor (Homo sapiens) (UniProt P04150); assay: qHTS assay for small molecule agonists of glucocorticoid receptor signaling (AID 588532; active = well fitted curve in the direction sought with a large enough effect in the signal ratio, with a control signal flat; inconclusive = small, poorly fitted or top-dose-only effect, or a change in a side signal; inactive = no such curve, though single readings can be large or run the other way; the % refers to the signal ratio;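 note: 100% = dexamethasone at 0.1 µM and 0% = DMSO only wells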); conditions: HeLa MMTV-bla, beta-lactamase ratio, agonist, 18 h; stronger effect = higher value; percent of dexamethasone control, DMSO zero
Method in brief: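 Cells were plated and rested 3-5 h at 37 C, compounds were added in titration and incubated 18 h, then CCF4 substrate was loaded for 2 h at RT before reading blue/green fluorescence. EC50 came from Hill-equation fitting.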

[12] = qHTS assay for small molecule antagonists of peroxisome proliferator-activated receptor delta signaling (AID 588535; active = well fitted inhibition curve with a large enough effect in the signal ratio, with a control signal flat, not every such curve was filed as active; inconclusive = small, poorly fitted or top-dose-only effect, or effect the other way, or a change in a side signal; inactive = no such curve, though single readings can be large or run the other way; the % refers to the signal ratio;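 for max response: cells co-treated with a PPAR-delta agonist as stimulator during compound exposure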); conditions: HEK293T PPARd-UAS-bla, beta-lactamase FRET ratio, 18 h; 460 nm channel
Method in brief: (§1)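 Beta-lactamase reporter read-out (405 nm excitation, 460/530 nm emission) after CCF4 loading for 2 hrs at RT. HEK293T PPAR-delta-UAS-bla cells, 2% charcoal/dextran FBS, compounds for 18 hrs at 37 C. Hill fit gave IC50 and efficacy.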

[13] = target: Peroxisome proliferator-activated receptor delta (Homo sapiens) (UniProt Q03181); assay: as above; conditions: HEK293T PPARd-UAS-bla, beta-lactamase FRET ratio, 18 h; series mostly up to 76.7 µM
Method in brief: as §1

[14] = target: Androgen receptor (Homo sapiens) (UniProt P10275); assay: qHTS assay for small molecule agonists of androgen receptor signaling (AID 588515; active = well fitted curve in the direction sought with a large enough effect in the signal ratio, with a control signal flat; inconclusive = small, poorly fitted or top-dose-only effect, or effect the other way, or a change in a side signal; inactive = no such curve, though single readings can be large or run the other way; the % refers to the signal ratio; note: % is set by controls: 0 for no effect and ±100 for the full control effect); conditions: AR-UAS-bla HEK293, beta-lactamase ratio, agonist 16 h; stronger effect = higher value
Method in brief: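 Stimulation of an AR-responsive β-lactamase reporter in GripTite HEK293 cells was measured after 16 h compound exposure at 37 °C, via CCF4 fluorescence after 2 h RT. EC50 from Hill fits, normalized to R1881 at 30 nM.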

[15] = target: Androgen receptor (Homo sapiens) (UniProt P10275); assay: qHTS assay for small molecule antagonists of androgen receptor signaling (AID 588516; active = well fitted curve in the direction sought with a large enough effect in the signal ratio, with a control signal flat, not every such curve was filed as active; inconclusive = small, poorly fitted or top-dose-only effect, or effect the other way, or a change in a side signal; inactive = no such curve, though single readings can be large or run the other way; the % refers to the signal ratio; note: % is set by controls: 0 for no effect and ±100 for the full control effect); conditions: AR-UAS-bla HEK293, beta-lactamase ratio, antagonist mode, 16 h; series mostly up to 76.8 µM
Method in brief: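 Cells were plated and incubated 5 h, compounds added in titration, then R1881 (10 nM final) as agonist. After 16 h at 37 C, CCF4 substrate was loaded for 2 h at room temperature and fluorescence measured.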

[16] = target: Bile acid receptor (Homo sapiens) (UniProt Q96RI1); assay: qHTS assay for small molecule antagonists of farnesoid X receptor signaling (AID 588526); conditions: HEK293T FXR-UAS-bla, beta-lactamase ratio, antagonist mode; series mostly up to 76.7 µM; note: % is set by controls: 0 for no effect and ±100 for the full control effect
Method in brief: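 Antagonist mode: titrated compounds tested against chenodeoxycholic acid stimulation (normalized to 50 uM CDCA and DMSO) in GeneBLAzer HEK293T cells for 16 h. Beta-lactamase read by CCF4 fluorescence; IC50 from Hill fits.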

[17] = target: Peroxisome proliferator-activated receptor gamma (Homo sapiens) (UniProt P37231); assay: qHTS assay for small molecule antagonists of peroxisome proliferator-activated receptor gamma signaling (AID 588537; active = well fitted inhibition curve with a large enough effect in the signal ratio, with a control signal flat, not every such curve was filed as active; inconclusive = small, poorly fitted or top-dose-only effect, or effect the other way, or a change in a side signal; the % refers to the signal ratio;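 note: reporter cells co-stimulated with 50 nM rosiglitazone agonist during compound treatment; % of control where 0% means no effect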); conditions: HEK293 PPARg-UAS-bla, beta-lactamase ratio, antagonist mode; series mostly up to 76.8 µM
Method in brief: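 Read-out: CCF4 fluorescence (ex 405, em 460/530 nm) after 2 h at RT. Cells were HEK293 carrying a UAS-bla reporter and treated 16 h at 37 C with compound plus rosiglitazone (50 nM final). Normalized to rosiglitazone and DMSO.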

Retinoic acid receptor RXR-alpha (Homo sapiens), sequence (P19793 whole entry, looked up): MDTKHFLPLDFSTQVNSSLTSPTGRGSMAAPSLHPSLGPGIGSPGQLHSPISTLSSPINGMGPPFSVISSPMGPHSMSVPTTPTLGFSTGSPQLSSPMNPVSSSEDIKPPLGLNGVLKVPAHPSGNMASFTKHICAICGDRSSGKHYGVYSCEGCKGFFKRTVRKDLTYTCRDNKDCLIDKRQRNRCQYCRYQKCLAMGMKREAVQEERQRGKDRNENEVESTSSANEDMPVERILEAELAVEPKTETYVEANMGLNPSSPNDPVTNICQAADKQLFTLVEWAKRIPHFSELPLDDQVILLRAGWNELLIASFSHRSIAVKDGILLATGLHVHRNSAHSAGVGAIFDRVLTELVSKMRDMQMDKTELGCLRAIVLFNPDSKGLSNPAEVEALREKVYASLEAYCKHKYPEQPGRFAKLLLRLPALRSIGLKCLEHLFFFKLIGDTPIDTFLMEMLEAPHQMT
Thyroid hormone receptor beta (Homo sapiens), sequence (P10828 whole entry, looked up): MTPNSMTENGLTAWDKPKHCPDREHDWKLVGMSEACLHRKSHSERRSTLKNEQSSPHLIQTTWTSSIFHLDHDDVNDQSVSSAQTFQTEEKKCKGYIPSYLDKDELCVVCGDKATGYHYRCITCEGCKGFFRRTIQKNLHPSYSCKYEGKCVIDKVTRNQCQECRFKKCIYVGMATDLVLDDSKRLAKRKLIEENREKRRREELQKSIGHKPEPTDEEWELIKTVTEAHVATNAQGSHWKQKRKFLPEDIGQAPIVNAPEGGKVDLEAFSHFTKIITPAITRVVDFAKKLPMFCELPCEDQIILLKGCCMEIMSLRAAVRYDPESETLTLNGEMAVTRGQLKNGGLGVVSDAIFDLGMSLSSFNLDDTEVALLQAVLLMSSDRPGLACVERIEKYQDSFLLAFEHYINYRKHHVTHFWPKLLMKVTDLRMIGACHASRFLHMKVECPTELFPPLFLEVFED
Ubiquitin carboxyl-terminal hydrolase 1 (Homo sapiens), sequence (O94782 whole entry, looked up): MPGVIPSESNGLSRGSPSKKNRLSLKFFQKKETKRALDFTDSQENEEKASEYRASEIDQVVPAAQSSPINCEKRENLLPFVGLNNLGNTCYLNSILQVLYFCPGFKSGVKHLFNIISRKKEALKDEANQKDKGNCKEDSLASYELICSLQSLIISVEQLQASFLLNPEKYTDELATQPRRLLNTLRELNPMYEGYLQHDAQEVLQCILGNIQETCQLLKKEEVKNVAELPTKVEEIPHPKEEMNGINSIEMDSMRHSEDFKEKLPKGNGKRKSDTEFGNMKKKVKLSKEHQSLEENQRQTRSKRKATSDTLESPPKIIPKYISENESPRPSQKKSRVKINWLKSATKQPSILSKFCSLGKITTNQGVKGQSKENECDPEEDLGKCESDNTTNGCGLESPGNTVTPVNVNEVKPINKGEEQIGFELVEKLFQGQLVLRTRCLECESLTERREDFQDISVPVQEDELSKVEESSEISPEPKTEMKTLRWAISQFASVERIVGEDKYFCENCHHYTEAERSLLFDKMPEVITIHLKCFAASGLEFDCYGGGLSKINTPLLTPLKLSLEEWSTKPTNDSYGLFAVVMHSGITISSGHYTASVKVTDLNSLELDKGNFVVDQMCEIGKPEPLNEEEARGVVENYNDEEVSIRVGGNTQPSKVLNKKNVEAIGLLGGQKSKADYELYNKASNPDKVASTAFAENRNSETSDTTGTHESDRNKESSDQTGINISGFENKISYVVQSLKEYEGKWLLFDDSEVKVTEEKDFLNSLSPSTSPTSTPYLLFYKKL
Glucocorticoid receptor (Homo sapiens), sequence (P04150 whole entry, looked up): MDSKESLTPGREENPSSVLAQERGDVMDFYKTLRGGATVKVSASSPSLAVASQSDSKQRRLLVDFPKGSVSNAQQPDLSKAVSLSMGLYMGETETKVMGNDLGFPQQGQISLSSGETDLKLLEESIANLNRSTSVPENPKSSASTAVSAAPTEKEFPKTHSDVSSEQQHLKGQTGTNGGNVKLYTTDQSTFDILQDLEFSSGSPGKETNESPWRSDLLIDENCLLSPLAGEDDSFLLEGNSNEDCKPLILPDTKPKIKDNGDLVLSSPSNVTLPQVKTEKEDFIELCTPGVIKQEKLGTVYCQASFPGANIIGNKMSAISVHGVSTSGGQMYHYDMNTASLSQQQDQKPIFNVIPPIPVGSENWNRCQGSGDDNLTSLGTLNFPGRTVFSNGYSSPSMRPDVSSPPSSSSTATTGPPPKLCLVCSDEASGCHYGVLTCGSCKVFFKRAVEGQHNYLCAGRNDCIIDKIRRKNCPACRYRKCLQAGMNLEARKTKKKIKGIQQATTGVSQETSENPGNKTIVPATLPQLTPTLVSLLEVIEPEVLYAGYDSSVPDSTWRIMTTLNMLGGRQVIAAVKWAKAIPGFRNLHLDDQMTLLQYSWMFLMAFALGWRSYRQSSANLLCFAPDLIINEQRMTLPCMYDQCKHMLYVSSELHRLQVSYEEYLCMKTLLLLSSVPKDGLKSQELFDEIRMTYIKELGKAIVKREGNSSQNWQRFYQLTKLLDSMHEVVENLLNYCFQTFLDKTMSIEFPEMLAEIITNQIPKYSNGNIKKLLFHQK
Androgen receptor (Homo sapiens), sequence (P10275 whole entry, looked up): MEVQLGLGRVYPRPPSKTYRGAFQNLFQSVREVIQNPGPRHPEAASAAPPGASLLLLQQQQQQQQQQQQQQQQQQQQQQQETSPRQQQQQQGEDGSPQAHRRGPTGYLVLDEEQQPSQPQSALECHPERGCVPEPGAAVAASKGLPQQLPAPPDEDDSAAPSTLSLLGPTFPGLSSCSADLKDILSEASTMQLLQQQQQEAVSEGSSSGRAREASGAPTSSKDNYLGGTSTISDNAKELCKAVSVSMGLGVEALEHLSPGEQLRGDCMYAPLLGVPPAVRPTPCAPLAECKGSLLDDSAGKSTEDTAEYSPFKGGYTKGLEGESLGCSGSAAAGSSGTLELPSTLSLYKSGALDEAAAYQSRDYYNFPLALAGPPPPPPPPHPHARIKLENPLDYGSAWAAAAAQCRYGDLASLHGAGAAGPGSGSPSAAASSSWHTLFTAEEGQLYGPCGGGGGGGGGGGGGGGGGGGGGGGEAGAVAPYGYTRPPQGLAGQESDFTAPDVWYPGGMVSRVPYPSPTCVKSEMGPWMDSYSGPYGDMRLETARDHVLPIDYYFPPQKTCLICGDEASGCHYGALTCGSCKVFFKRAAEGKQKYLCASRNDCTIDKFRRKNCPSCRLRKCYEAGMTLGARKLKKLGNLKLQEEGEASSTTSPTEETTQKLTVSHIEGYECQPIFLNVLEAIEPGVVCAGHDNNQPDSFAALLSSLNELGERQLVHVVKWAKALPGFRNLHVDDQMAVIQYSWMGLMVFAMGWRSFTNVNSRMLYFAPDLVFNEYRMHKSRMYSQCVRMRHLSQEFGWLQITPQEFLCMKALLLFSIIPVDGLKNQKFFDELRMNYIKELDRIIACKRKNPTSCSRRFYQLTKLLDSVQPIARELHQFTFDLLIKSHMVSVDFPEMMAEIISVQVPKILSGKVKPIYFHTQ
Peroxisome proliferator-activated receptor delta (Homo sapiens), sequence (Q03181 whole entry, looked up): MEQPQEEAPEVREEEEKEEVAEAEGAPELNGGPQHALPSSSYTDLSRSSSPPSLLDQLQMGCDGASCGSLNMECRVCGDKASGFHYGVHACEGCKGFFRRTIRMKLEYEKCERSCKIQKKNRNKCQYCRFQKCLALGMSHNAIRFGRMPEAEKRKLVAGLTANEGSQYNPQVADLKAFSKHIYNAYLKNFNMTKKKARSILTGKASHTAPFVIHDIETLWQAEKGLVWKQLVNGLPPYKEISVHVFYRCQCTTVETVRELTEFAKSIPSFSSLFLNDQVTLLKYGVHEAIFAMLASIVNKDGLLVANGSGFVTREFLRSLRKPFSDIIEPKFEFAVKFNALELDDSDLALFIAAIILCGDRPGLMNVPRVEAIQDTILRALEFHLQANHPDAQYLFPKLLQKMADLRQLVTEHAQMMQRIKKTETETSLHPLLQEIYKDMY
Vitamin D3 receptor (Homo sapiens), sequence (P11473 whole entry, looked up): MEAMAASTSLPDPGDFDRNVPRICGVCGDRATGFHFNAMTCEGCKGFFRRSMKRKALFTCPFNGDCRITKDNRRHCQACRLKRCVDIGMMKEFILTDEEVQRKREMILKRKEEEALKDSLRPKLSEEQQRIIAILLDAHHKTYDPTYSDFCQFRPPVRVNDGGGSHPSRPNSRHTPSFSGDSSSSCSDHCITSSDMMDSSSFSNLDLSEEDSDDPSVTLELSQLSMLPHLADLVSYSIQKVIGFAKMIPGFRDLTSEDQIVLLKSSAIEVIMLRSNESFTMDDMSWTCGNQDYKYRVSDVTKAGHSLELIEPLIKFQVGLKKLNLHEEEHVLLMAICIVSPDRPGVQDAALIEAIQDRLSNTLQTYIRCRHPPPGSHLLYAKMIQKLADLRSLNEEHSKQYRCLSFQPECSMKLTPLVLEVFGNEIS
Estrogen receptor (Homo sapiens), sequence (P03372 whole entry, looked up): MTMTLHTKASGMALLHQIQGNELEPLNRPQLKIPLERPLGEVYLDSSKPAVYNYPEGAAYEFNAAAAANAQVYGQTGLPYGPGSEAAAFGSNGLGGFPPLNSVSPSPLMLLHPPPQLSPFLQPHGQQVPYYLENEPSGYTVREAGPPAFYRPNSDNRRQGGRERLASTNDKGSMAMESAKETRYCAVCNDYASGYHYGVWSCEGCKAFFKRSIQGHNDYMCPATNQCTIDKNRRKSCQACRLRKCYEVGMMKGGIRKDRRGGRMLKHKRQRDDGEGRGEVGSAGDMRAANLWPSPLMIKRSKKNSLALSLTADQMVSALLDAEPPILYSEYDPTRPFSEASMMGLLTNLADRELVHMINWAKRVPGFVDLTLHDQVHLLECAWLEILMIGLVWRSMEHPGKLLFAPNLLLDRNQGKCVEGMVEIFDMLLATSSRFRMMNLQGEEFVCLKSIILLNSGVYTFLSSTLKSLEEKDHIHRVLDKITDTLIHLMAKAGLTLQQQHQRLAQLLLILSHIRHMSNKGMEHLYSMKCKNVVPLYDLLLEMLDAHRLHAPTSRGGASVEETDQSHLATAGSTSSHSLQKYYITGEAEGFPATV

CCCCCCCCCCCCCCCC(=O)O
inactive: outcome [1] | Potency [2] | outcome [3] | outcome [5] | outcome [6]
-15.5%: max response [4]

O=c1[nH]c(=O)n([C@H]2C[C@H](O)[C@@H](CO)O2)cc1F
inactive: Potency [7] | outcome [8]

Cc1ncc(CO)c(C=O)c1O
inactive: Potency [7] | outcome [8]

NC(=O)c1ccccc1O
-2.87%: max response [4]
inactive: Potency [7] | Potency [9] | Potency [10] | activation [11] 9.52% | outcome [1] | outcome [13] | Potency [2] | outcome [3] | outcome [5] | outcome [6]
7.67%: max response [12]

Oc1ccc(Cl)cc1Cc1cc(Cl)ccc1O
-27.5% and -0.357%: max response [4]
inactive: Potency [10] | activation [11] -2.26% and 2.38% | Potency [2] | outcome [3] | outcome [5] | outcome [6]

C#C[C@]1(O)CC[C@H]2[C@@H]3CCC4=Cc5oncc5C[C@]4(C)[C@H]3CC[C@@]21C
27%: max response [4]
active: Potency [10] 3160 nM
inactive: Potency [7] | activation [11] -5.91% | outcome [3] | outcome [5]

CCCN(CCC)S(=O)(=O)c1ccc(C(=O)O)cc1
inactive: Potency [7] | activation [14] -5.06% and 5.71% | Potency [15] | outcome [16] | activation [11] 0.219% and 1.81% | outcome [1] | outcome [13] | Potency [17] | Potency [2] | outcome [3] | outcome [5] | outcome [6]
32.2% and 48.9%: max response [12]
-13.7% and -10.4%: max response [4]

COc1ccc(C(Cl)=C(c2ccc(OC)cc2)c2ccc(OC)cc2)cc1
active: Potency [9] 1580 nM [inconclusive]
-9.29%: max response [4]
23%: max response [12]
inactive: Potency [7] | Potency [10] | activation [11] 2.85% | outcome [1] | outcome [13] | Potency [2] | outcome [3] | outcome [5] | outcome [6]
